In PubChem BioAssay AID493067 (National Center for Advancing Translational Sciences (NCATS), 2011):
Inconclusive results are not listed. Activity calls are given as the source filed them. Calls follow the shape of the dose curve; as a rule, active = well fitted activation curve with a large enough effect; inconclusive = small, poorly fitted or top-dose-only effect; inactive = flat fitted curve, though single readings scatter.

Assay: Confirmation Concentration-Response Assay for qHTS Assay for Epigenetic Modulators
Conditions: murine C127i LDR cells, GFP reporter derepression, 30 h
Excerpt: NIH Molecular Libraries Screening Centers Network [MLSCN] NIH Chemical Genomics Center [NCGC] MLSCN Grant: 1 X01 MH079860-01 Assay Provider: Elisabeth D. Martinez, University of Texas SW Medical Center NCGC Assay Overview: This assay, used for the primary screen, was employed here to confirm actives identified from the Locus Derepression (LDR) assay (PubChem AID 1865). The LDR assay detects the derepression of a GFP reporter that is stably integrated in a region of the genome of murine c127i mammary cells that is presumably silenced. Compounds that derepress or induce this reporter locus are identified by enumerating GFP positive cells using an Acumen Explorer Ex3 (TTP Labtech) laser-scanning microplate cytometer.
NCGC Assay Protocol Summary: Three hundred LDR cells in 5 uL per well were dispensed into black, clear-bottom 1536-well plates. Twenty-three nL compound was transferred to the assay plate and cells were incubated 30 hours at 37 C. Medium was removed, cells were washed two times with PBS, and GFP-positive cells were enumerated as fluorescent objects between the sizes of 20 to 120 um width and depth using an Acumen Explorer Ex3 (TTP Labtech) laser-scanning microplate cytometer. For further details, see Johnson, RL, Huang, W, Jadhav, A, Austin, CP, Inglese, J, Martinez, ED (2008). A quantitative high-throughput screen identifies potential epigenetic modulators of gene expression. […]

O=C1NC(=O)N(CCc2ccc(F)cc2)C(=O)/C1=C/C=C/c1ccccc1
Potency: 12.6 µM (active)
